FLuc counter: firefly luciferase modulation, counter-screen for miR-21 project; P08659; purified FLuc, Km substrates, luminescence inhibition; Potency, µM (doses to about 57.5 µM), for the others: at the top dose activity change, negative = inhibition, hits mostly inhibitors; actives 6.9% (n = 360,000); AID 588342;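 note: plate controls were vehicle for no effect and reference inhibitor for full effect; nearly all actives have a fitted effect of over 55% in size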
Target sequence (P08659 whole entry, looked up): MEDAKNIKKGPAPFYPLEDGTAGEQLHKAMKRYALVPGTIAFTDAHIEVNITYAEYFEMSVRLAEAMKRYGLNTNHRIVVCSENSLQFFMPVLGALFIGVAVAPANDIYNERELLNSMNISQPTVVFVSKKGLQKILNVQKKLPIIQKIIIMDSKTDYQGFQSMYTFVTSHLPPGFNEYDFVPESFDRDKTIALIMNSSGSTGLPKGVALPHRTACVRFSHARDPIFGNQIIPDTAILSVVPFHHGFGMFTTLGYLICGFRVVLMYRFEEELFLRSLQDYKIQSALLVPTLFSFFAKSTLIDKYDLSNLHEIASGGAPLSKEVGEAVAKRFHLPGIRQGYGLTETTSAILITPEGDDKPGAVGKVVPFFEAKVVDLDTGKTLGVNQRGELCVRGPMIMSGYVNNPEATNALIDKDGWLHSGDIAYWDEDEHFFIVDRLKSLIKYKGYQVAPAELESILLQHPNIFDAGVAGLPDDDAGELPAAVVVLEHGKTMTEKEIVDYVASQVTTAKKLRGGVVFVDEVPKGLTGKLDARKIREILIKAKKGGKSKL
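Biochemical qHTS of compounds, final roughly 60 µM downward over six points, against 10 nM purified firefly luciferase using Km concentrations of substrates (10 uM D-luciferin, 10 uM ATP) in Tris acetate pH 7.5 buffer; luminescence output.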
uPA surface inh: inhibitors of cell surface uPA generation; actives 0.31% (n = 330,000); cell surface uPA generation assay, qHTS; Potency, µM (doses to about 38.3 µM), for inactives: at the highest dose activity change, negative = inhibition, most hits filed as inhibitors; active = well fitted inhibition curve with a large enough effect; inconclusive = small, poorly fitted or top-dose-only effect; inactive = no such curve, though single readings can be large or run the other way; tested in mouse RAW 264.7 cells; note: % is set by controls: 0 for no effect and ±100 for the full control effect; nearly all actives have a fitted effect of over 55% in size
SMN2 splice up: enhancers of SMN2 splice variant expression. HEK293 SMN2-luciferase splicing reporter, luminescence, 30-36 h. Potency, µM (doses to about 46.1 µM), for inactives: top-dose activity change, positive = activation, usual class: activators. actives 2.8% (n = 210,000). AID 1458; note: % of control where 0% means no effect; nearly all actives have a fitted effect of over 55% in size
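HEK293 cells carry an SMN2 minigene-luciferase reporter in which exon 7 inclusion puts luciferase in frame. Cells were seeded at 2000 cells/well, attached for 10-12 hours, then exposed to compounds for 30-36 hours at 37C before ONE-Glo luminescence.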
Rab9 promoter act: Rab9 promoter activation; Huh7 Rab9 promoter-luciferase reporter, luminescence, 24 h; Potency, µM (doses to about 9.22 µM), inactives show at the top dose activation, negative = inhibition, most hits filed as activators; actives 2.8% (n = 320,000); AID 485297; note: % of control where 0% means no effect; nearly all actives have a fitted effect of over 60% in size
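Cell-based reporter: Huh7 stable for Rab9 promoter-driven luciferase, plated in reduced-serum medium with 10% FBS at 1500 cells/well, compound-treated 24 h at 37 °C, luminescence read after 10 min reagent.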
ELG1 genotoxic: inducers of genotoxicity in HEK293T ELG1-luciferase cells; HEK293T ELG1-luciferase reporter, luminescence, 16 h; Potency, µM (highest dose often 46 µM), for inactives: at the top dose activity change, positive = activation, most hits filed as activators; actives 1.3% (n = 330,000); note: % of control where 0% means no effect; nearly all actives have a fitted effect of over 60% in size
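Genotoxicity was scored as increased ELG1-luciferase reporter signal, measured by ONE-Glo luminescence (30 min, room temperature). Compound or vehicle exposure of the HEK293T reporter cells lasted 16 hr at 37°C.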
NPC1 promoter act: activates the NPC1 promoter. actives 2.4% (n = 320,000). Huh7 NPC1 promoter luciferase reporter, 24 h. Potency, µM (highest dose often 9.22 µM), inactives show at the highest dose activation, usual class: activators. AID 485313; note: % of control where 0% means no effect; nearly all actives have a fitted effect of over 60% in size
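Luminescence read-out of NPC1 promoter-driven luciferase in stably transfected Huh7 cells; compounds delivered in DMSO and left 24 h at 37C, 5% CO2, qHTS titration format.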
Starred values were filed as active, the others as inactive; ? = inconclusive; . = no result given; [ ] = another dose, or the depositor's remark. An excerpt weighted towards active compounds, which were near 7.3% of everything screened. Unless noted, calls come from the whole dose curve; as a rule, active = well fitted curve in the direction sought with a large enough effect; inconclusive = small, poorly fitted or top-dose-only effect, or another doubt; inactive = no such curve, though single readings can be large; an effect the other way counts as inactive or inconclusive. Potency is the fitted concentration of half-maximal effect.

SMILES	FLuc counter	uPA surface inh	SMN2 splice up	Rab9 promoter act	ELG1 genotoxic	NPC1 promoter act
Cc1ccc2onc(CC(=O)N3CCN(c4ccc(F)cc4)CC3)c2c1	-13%	.	.	.	.	.
COC(=O)C[C@H](NC(=O)[C@H](C)NC(=O)[C@@H](NC(=O)OCc1ccccc1)C(C)C)C(=O)CF	.	.	26%	.	.	.
O=C(NCCc1c[nH]c2ccccc12)[C@H]1C[C@@H]1[C@H](NP(=O)(c1ccccc1)c1ccccc1)c1ccccc1	.	.	-13%	.	.	.
CCOc1ccc(NC(=NCc2ccc3c(c2)OCO3)SC2CC(=O)N(c3ccc(OCC)cc3)C2=O)cc1 (configuration not stated)	-9%	-2%	22µM*	?	?	?
CC(=O)[C@H](C(=N)C#N)C(=O)Nc1ccccc1	.	.	-17%[9.22 µM]	.	.	.
O=C(Nc1ccccc1)c1cnc2ccccc2n1	12µM*	0%	?	7%	?	19%
CCN(CC)CCNC(=O)c1[nH]c2ccc(OCc3ccccc3)cc2c1C	-2%	15%	-36%	-11%	0%	-2%
Cc1c2ccccc2c(C)c2c1ccc1ccccc12	13µM*	?	3%	?	18µM*	22%
CC(=O)OC1C[C@]2(C)C(C(C)=O)CCC2C2CCC3=CC(=O)CC[C@@]3(C)C12 (some centres not stated)	.	.	-13%	.	.	.
O=C(CS(=O)(=O)c1cccc2nsnc12)N1CCN(c2ccccc2F)CC1	-10%	.	.	.	.	.
Cn1c(=O)[nH]c2cc(-c3noc(-c4ccc(C#N)cc4)n3)ccc21	-1%	.	.	.	.	.
CNc1nc(-c2ccc(Cl)cc2)cs1	6.7µM*	-5%	20%	2.8µM*	?	2.8µM*
O=c1c2ccccc2oc2cc(Br)ccc12	.	-5%	.	.	.	.
CCOc1ccccc1C(=O)N(Cc1ccccc1F)C1CCS(=O)(=O)C1 (configuration not stated)	-2%	.	1%	.	.	.
Cc1sc2nc(C)n(/N=C/N(C)C)c(=O)c2c1C	-2%	0%	.	1%	3%	3%
COc1ccc(CCNC(=O)c2ccc3c(c2)OCCO3)cc1	9.5µM*	-2%	?	3.2µM*	?	?
COc1ccc(OC)c2sc(N(Cc3cccnc3)C(=O)c3ccco3)nc12	-19%	.	.	.	.	.
CC(C)n1cc(/C=N/NC(=O)COc2cccc3cccnc23)c2ccccc21	2.7µM*	-11%	.	1%	-5%	0%
Clc1ccc(C[n+]2csc3ccccc32)cc1	6.7µM*	-7%	-3%	-7%	0%	0%
COc1ccc2c(c1)C1OCCC1C(c1ccco1)N2 (configuration not stated)	.	2.5µM*	.	.	.	.
COc1cc([N+](=O)[O-])ccc1N/C=C/C(=O)c1cccs1	0.12µM*	.	1.6µM*	1.1µM*	?	0.5µM*
CCCOc1cccc(-c2nc3ccccc3c(=O)o2)c1	8.5µM*	-9%	.	26%	?	8%
COc1cccc(C(=O)N/N=C(\C)CC(=O)Nc2ccc(N(C)C)cc2)c1	?	-7%	.	-2%	1%	0%
COc1ccc(CNC(=O)Cc2c(C)c3c(cc(C)c4c(C)c(C)oc43)oc2=O)cc1	-1%	.	4%	.	.	.
CCCOc1ccc(-c2nc(N3CCC(C)CC3)c3ccccc3n2)cc1	-5%	.	-10%	.	.	.
SMILES	FLuc counter	uPA surface inh	SMN2 splice up	Rab9 promoter act	ELG1 genotoxic	NPC1 promoter act
CCOC(=O)Cc1csc(NC(=O)c2ccc3ccccc3n2)n1	15µM*	1%	.	1µM*	-7%	1.6µM*
CCOc1ccc(CCNC(=O)c2cc3cccc4c3n2CCS4)cc1	-13%	.	.	.	.	.
CC(=O)c1cnc2sccn2c1=O	-3%	2%	-6%	3%	0%	-3%
Clc1ccc(-c2nc(Cc3ccccc3Cl)no2)cc1	15µM*	-1%	0%	23%	11%	14%
O=c1c2ccccc2nc2oc3ccccc3n12	7.6µM*	-2%	.	1.6µM*	10µM*	1.6µM*
O=C(Nc1cc(F)ccc1F)c1cc2nc(-c3ccco3)cc(C(F)(F)Cl)n2n1	-1%	.	.	.	.	.
CC(C)CCN(Cc1ccco1)C(=O)c1cc2c(s1)-c1ccccc1OC2	-1%	.	-33%	.	.	.
Cc1ccc(NC(=O)C2CCCN(c3ncccn3)C2)cc1C (configuration not stated)	17µM*	4%	.	?	?	?
CC1(C)N=C(N)N=C(N)N1c1cccc(OCc2cccc([N+](=O)[O-])c2)c1	.	.	-3%[9.22 µM]	.	.	.
COc1cccc(-c2cc3nc(-c4ccccc4)cc(=O)n3[nH]2)c1	12µM*	-17%	.	0%	?	-11%
Cc1cc(N/N=C/c2ccc3c(c2)OCO3)nc2ccccc12	2.7µM*	-22%	.	2.5µM*	14%	?
Cc1ccc(N2CCN(C(=S)Nc3ccccc3C)CC2)cc1	-1%	8%	.	5%	-1%	0%
Cc1ccc(N(Cc2ccccc2)C(=O)c2ccc(F)cc2)cc1	0%	-4%	.	0%	4%	2%
COc1cc(Nc2cc(C)nc3ncnn23)cc(OC)c1	1%	-6%	?	1%	23µM*	-17%
O=C(Nc1cccc(Cl)c1)c1cccc(N2C(=O)C3CC=CCC3C2=O)c1 (configuration not stated)	-19%	4%	.	-3%	-21%	0%
CCN(c1ccccc1)c1nnc(NC(=O)Nc2ccc(Br)cc2)s1	-3%	.	.	.	.	.
CC(=O)Nc1nc(COc2ccccc2)cs1	?	.	18µM*	?	10µM*	3.2µM*
CC(C)(C)c1ccc(C(=O)Nc2ccc(CN3CCS(=O)(=O)CC3)cc2)cc1	9.5µM*	-10%	.	-31%	-1%	-17%
CC(=O)CCSc1nnc(-c2cccc(S(=O)(=O)N3CCOCC3)c2)o1	5%	1%	.	2%	1%	2%
O=S(=O)(Oc1ccc(Cl)cc1)c1cccc2cccnc12	?	8%	.	-1%	1%	-2%
CCCCNc1nc(Oc2ccc(=O)n(-c3ccccc3)n2)nc(N(CC)CC)n1	-17%	.	-9%	.	.	.
O=C(Nc1nc2cc3c(cc2s1)OCCO3)C1=COCCO1	0.054µM*	?	.	-24%	?	-23%
